Test results reported in PubChem BioAssay (EPA / NIEHS).
Active and inactive are the calls of the source. Rule for the calls: active = hit-call score of the fitted dose curve at least 0.9, where 1 is the maximum; inactive = score below 0.9.

What follows are molecules tested on Pyruvate Dehydrogenase Kinase 4 (PDK4), PDK4 (gene 5166) (assay: LTEA_HepaRG_PDK4: Life Technologies and Expression Analysis (LTEA) Assay for Pyruvate Dehydrogenase Kinase 4 (PDK4) using HepaRG (AID 2283525)). Details: mRNA level, 48 h; actives raise or lower the signal.
Protocol: LTEA_HepaRG is a cell based, multiplexed-readout assay that uses HepaRG, a human liver cell line, with measurements taken at 48 hours after chemical dosing on a 96-well plate.LTEA_HepaRG_PDK4 is one of 102 assay component(s) measured in the LTEA HepaRG cell culture assay. It is a marker of Diseases associated with PDK4 including Platelet Glycoprotein Iv Deficiency and Diabetes Mellitus, Noninsulin-Dependent.Data from the assay component LTEA_HepaRG_PDK4 was analyzed into 1 endpoint. This assay endpoint, LTEA_HepaRG_PDK4, was analyzed with bidirectional fitting relative to DMSO as the negative control and baseline of activity. Using a type of inducible reporter, measures of mRNA induction for gain or loss-of-signal activity can be used to understand regulation of transcription factor activity. To generalize the intended target to other relatable targets, this assay endpoint is annotated to the kinase intended target family, where the subfamily is serine/threonine kinase.
A total of 1060 chemcials from the ToxCast library were tested in eight-point concentration-response experiments. Cell culture and cytotoxicity assays were conducted at Thermo Fisher Scientific's Custom Services facility (Madison, WI). A single lot of human HepaRG cells (Thermo Fisher Scientific, Frederick, MD) was used for the cell culture experiments. 96-well format collagen type I coated plates of human HepaRG cells were prepared using established methods. Briefly, cryopreserved HepaRG cells were thawed, plated at a density of approximately 100,000 cells/well in HepaRG Thaw, Plate, and General Purpose media (HPRG770, Thermo Fisher Scientific), and incubated for 48 hours. 0.5% DMSO was selected as vehicle control to balance the requisite need of DMSO in HepaRG cultures to maintain differentiation (for example, baseline metabolism, proportions of hepatocytes vs. cholangiocytes), while enabling further hepatic receptor pathway activation (for example, PXR and CAR) in response to chemical exposure. 48 hours after plating, the culture medium was replaced with HepaRG Serum-Free Incudtion Media. Cells were exposed to each test chemical in duplicate and maintained in CO2 incubators for another 48 hours. Chemical plates were thawed to room temperature and 200x concentrations of treatment groups were prepared. 8-point conentration-reponse curves were made with the highest exposure at 100 uM, followed by half-log dilutions, all in 0.5% DMSO. Each test plate contained variouse controls, induction positive controls (1mM phenobarbital), cytotoxicity positive controls ([…] aflatoxin B1), vehicle controls (0.5% DMSO), and total lysis controls (0.5% DMSO). Cell morphology images were taken using an Essen IncuCyte FLR automated microscope, with six 96-well plates imaged in about 24 minutes. Images were captured and exported and JPEG files. Spent culture media was transfered to black-well plates for the LDH assay, and remaining media was sorted at -80 C for later use. Cells were treated with RLT buffer and frozen until shipped for gene expression analysis. Total RNA was isolated from the cell suspension in 75 uL of Buffer RLT (Qiagen, Germantown, MD 20874) by Quintiles/Expression Analysis (Durham, NC) using a custom isolation procedure. Total RNA from each plate well was transferred to a preamplification plate. Fluidigm's 96.96 Dynamic ArrayTM (Fluidigm, Amsterdam, the Netherlands) technology was used for gene expression analyses by quantitative reverse transcription polymerase chain reaction (qRT-PCR, performed by Quintiles/Expression Analysis, Durham, NC)89. Standard TaqManTM Assays (Applied Biosystems/ThermoFisher Scientific, Foster City, CA) were used to assess the expression of 93 genes selected based on their selectivity and sensitivity to important hepatic receptors known to be modulated by environmental chemicals; importance in human hepatocyte functionality; and hepatotoxicity. […]
With `CN(C)C(=O)Nc1ccc(Cl)cc1` the outcome was “inactive”.
`Nc1ccc([N+](=O)[O-])cc1` was tested, and the outcome was “inactive”.
With `CCCCCCCCOC(=O)c1ccc(C(=O)OCCCCCCCC)c(C(=O)OCCCCCCCC)c1` the outcome was “inactive”.
For `COC(=O)c1ccccc1N`, the outcome was “inactive”.
With `c1ccc2c(c1)-c1cccc3cccc-2c13` the outcome was “inactive”.
In the case of `Oc1ccccc1Cl`, the outcome is reported as “inactive”.
For `CCC12COCN1COC2`, the outcome was “inactive”.
In the case of `Nc1ccc(Cc2ccc(N)cc2)cc1`, the outcome is reported as “inactive”.
For `Brc1ccc(Oc2ccccc2)cc1`, the outcome was “inactive”.
For `Clc1ccc(C(c2ccc(Cl)cc2)C(Cl)(Cl)Cl)cc1`, the outcome was “inactive”.
In the case of `Cc1cccc(N)c1N`, the outcome is reported as “inactive”.
`CC(C)(C)C(O)(CCc1ccc(Cl)cc1)Cn1cncn1` (stereo not given) was tested, and the AC50 was 80.9 µM (active).
For `CCCCOC(=O)c1ccccc1C(=O)OCc1ccccc1`, the outcome was “inactive”.
In the case of `CO[C@@H]1[C@H](OC(=O)NC(=O)CCl)CC[C@]2(CO2)[C@H]1[C@@]1(C)O[C@@H]1CC=C(C)C`, the outcome is reported as “inactive”.
For `Cc1cc(N=Nc2ccccc2C)ccc1N`, the AC50 was 2.39 µM (active).
With `[O-][Cl+]O` the outcome was “inactive”.
With `CCCCCCCCCCCCCN1CC(C)OC(C)C1` (stereo not given) the outcome was “inactive”.
For `Clc1ccc(C(c2ccc(Cl)cc2)C(Cl)Cl)cc1`, the outcome was “inactive”.
In the case of `CCNS(=O)(=O)C(F)(F)C(F)(F)C(F)(F)C(F)(F)C(F)(F)C(F)(F)C(F)(F)C(F)(F)F`, the AC50 is reported as 30.4 µM (active).
`Clc1ccccc1Cl` was tested, and the outcome was “inactive”.
For `C=CCc1ccc2c(c1)OCO2`, the outcome was “inactive”.
With `OCCOCCO` the outcome was “inactive”.
In the case of `O=C(Oc1ccc(Br)cc1)N1CCN2CCC1CC2`, the outcome is reported as “inactive”.
With `CCCCC(CC)COC(=O)c1ccc(C(=O)OCC(CC)CCCC)c(C(=O)OCC(CC)CCCC)c1` (stereo not given) the outcome was “inactive”.
With `[As]#[In]` the outcome was “inactive”.
For `c1ccc(N=Nc2ccccc2)cc1`, the outcome was “inactive”.
`CNC(=O)Oc1cccc2c1OC(C)(C)C2` was tested, and the AC50 was 4.56 µM (active).
In the case of `CCOC(=O)[C@]1(c2ccccc2)Oc2ccccc2[C@@H]1N`, the AC50 is reported as 71.2 µM (active).
`ClC1=C(Cl)C2(Cl)C3C(Cl)C=CC3C1(Cl)C2(Cl)Cl` (stereo not given) was tested, and the AC50 was 50 µM (active).
`O=[N+]([O-])C(Br)(CO)CO` was tested, and the outcome was “inactive”.
In the case of `CS(=O)(=O)NC(=O)c1cc(Oc2ccc(C(F)(F)F)cc2Cl)ccc1[N+](=O)[O-]`, the AC50 is reported as 16 µM (active).
`C[C@]12C=CC3=C4CCC(=O)C=C4CC[C@H]3[C@@H]1CC[C@@H]2O` was tested, and the outcome was “inactive”.
`CCN(CC)N=O` was tested, and the outcome was “inactive”.
In the case of `Nc1cc(Cl)cc(C(=O)O)c1Cl`, the outcome is reported as “inactive”.
For `CCCCCCCCn1sccc1=O`, the AC50 was 34.4 µM (active).
For `Cc1ccc(N=C=O)cc1N=C=O`, the AC50 was 19.6 µM (active).
`CC(O)CCO` (stereo not given) was tested, and the outcome was “inactive”.
For `CN(C)c1ccccc1`, the outcome was “inactive”.
For `O=Cc1ccco1`, the outcome was “inactive”.
In the case of `Cc1ccc([N+](=O)[O-])cc1`, the outcome is reported as “inactive”.
